sEH inh: blocks human soluble epoxide hydrolase activity. P34913. AID 707. inhibition, % at 2 µM. recombinant human sEH enzymatic activity assay. hit rate 0.34% among 91,000; in the data active = inhibition above about 80%
CYP2C9 inh: blocks human cytochrome P450 2C9; P11712; CYP2C9 Supersomes, luciferin-H conversion, luminescence; inhibition, % at 5 µM; hit rate 20% among 96,000; AID 777;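 active = blocking of liver enzyme CYP2C9 beyond about 50% at 5 µM, limit read from the data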
Target sequence (P11712 whole entry, looked up): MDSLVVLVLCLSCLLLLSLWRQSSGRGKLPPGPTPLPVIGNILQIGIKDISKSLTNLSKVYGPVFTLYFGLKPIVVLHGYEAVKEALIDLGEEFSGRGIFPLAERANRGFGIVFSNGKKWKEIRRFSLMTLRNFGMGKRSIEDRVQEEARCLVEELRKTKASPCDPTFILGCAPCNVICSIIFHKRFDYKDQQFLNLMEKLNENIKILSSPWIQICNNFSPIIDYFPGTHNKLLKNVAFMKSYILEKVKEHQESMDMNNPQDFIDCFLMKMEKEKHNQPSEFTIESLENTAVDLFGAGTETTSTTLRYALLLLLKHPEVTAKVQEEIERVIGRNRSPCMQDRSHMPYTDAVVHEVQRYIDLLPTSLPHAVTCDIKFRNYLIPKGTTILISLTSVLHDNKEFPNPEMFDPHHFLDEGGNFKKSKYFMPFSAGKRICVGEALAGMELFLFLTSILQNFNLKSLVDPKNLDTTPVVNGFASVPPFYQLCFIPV
sEH activator: increases human soluble epoxide hydrolase activity | purified human sEH enzymatic activity, activator screen | activation, % at 2 µM | hit rate 0.04% among 91,000 | AID 717; in the data active = activation above about 37%
CYP2C19 activ: cytochrome P450 2C19 (human) activation; recombinant CYP2C19, luciferin-H EGE luminescence; stronger effect = higher value; 0 = fully inhibited enzyme, 1 = untreated enzyme; activation factor at 5 µM; 96,000 tested, under 10 active; AID 1025;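 active = activation factor of at least 2 at 5 µM in the primary screen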;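 note: 0 = wells with 2.5 mM tranylcypromine and 1 = vehicle-only wells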
CYP2C9 act: increases human cytochrome P450 2C9 activity; P11712; recombinant CYP2C9, luciferin-H conversion, luminescence; stronger effect = higher value; factor 1 = untreated enzyme, 0 = blocked; activation factor at 5 µM; hit rate 1.4% among 96,000; AID 1024;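 active = activation factor of 2 or more for CYP2C9 at a 5 µM dose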;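 note: 0 = sulfaphenazole-blocked wells and 1 = vehicle-only wells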
CYP2C19 inhib: inhibitors of human CYP2C19; P33261; CYP2C19 Supersomes, luciferin-H EGE luminescence, 30 min; inhibition, % at 5 µM; hit rate 21% among 96,000; AID 778;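 active = CYP2C19 inhibition above a set limit at 5 µM in the primary screen, cut at about 50% in these data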;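 note: plate controls were negative control wells for no effect and 2.5 mM tranylcypromine positive control for full effect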
An asterisk follows results filed as active; x = not tested or not shown. Rows were chosen to be rich in hits. Some 27% of all compounds tested hit in one or more screens of this group.

SMILES | sEH inh | CYP2C9 inh | sEH activator | CYP2C19 activ | CYP2C9 act | CYP2C19 inhib
CCCNC(=O)c1ccccc1NC(=O)Nc1ccccc1C | -1 | 24 | 1 | 0.5 | 0.8 | 51*
COCC(=O)OCC(=O)Nc1cc(C(C)(C)C)nn1-c1ccccc1 | -2 | 9 | 3 | 1.1 | 0.9 | -15
O=C(Nc1nc(-c2cccs2)c(-c2ccccc2)s1)c1ccco1 | x | 96* | x | 0.3 | 0 | 66*
COc1ccc(-c2nc(C#N)c(NCc3ccc(C)cc3)o2)cc1OC | 3 | 53* | -1 | 0.9 | 0.5 | 15
Cn1c(SCc2ccc(C#N)cc2Cl)nc2ccccc21 | 8 | 33 | -8 | 0.4 | 0.7 | 57*
O=C(Nc1cnn(C23CC4CC(CC(C4)C2)C3)c1)c1cnn2c(C(F)(F)F)cc(-c3ccco3)nc12 | -5 | 78* | 6 | 0.4 | 0.2 | 65*
O=C(c1ccco1)N1CCN(S(=O)(=O)c2ccc3c(c2)OCCO3)CC1 | -8 | -13 | 11 | 0 | 1.1 | 96*
O=[N+]([O-])c1ccc2c(c1)C(N1CCOCC1)/C(=C/COc1ccc(Cl)cc1Cl)O2 (configuration not stated) | 3 | 77* | -3 | 0.6 | 0.2 | 45
O=C(N1CCCCC1)N1CCN(C(c2ccccc2)c2ccccc2)CC1 | 0 | 81* | 1 | 0.4 | 0.2 | 57*
CCCOC(=O)c1ccc2c(c1)C(=O)N(c1ccccc1)C2=O | 2 | 15 | -1 | 0.7 | 0.9 | 32
CC(C)(C)N(Cc1ccccc1)C(=O)CSc1nnc(CNc2ccc(F)cc2)o1 | -4 | 24 | 5 | 0.8 | 0.8 | 17
CC(C)(C)c1ccc(NC(=O)COc2ccc(-n3ccnc3)cc2)cc1 | 6 | 99* | -7 | 0 | 0 | 99*
CCOC(=O)N1CCN(C(=O)CSCC(=O)N=c2sc3ccccc3n2C)CC1 | -1 | 5 | -1 | 1 | 1 | -1
COc1ccc(CCNC(=S)Nc2ccccc2C)cc1 | -8 | 24 | 7 | 0.5 | 0.8 | 48
COC(=O)c1ccc(-n2c(C)ccc2-c2ccccc2)cc1 | -2 | 86* | 2 | 0.1 | 0.1 | 86*
Cc1ccc(C2C3=C(CC(C)(C)CC3=O)Nc3onc(C)c32)cc1 (configuration not stated) | -4 | 56* | 7 | 0 | 0.4 | 99*
Cc1cc(N2CCC3(CC2)OCCO3)n2nc(C)c(-c3ccc(Cl)cc3)c2n1 | -14 | x | 10 | x | x | x
Cc1nn(C)c(C)c1/C=N/NC(=O)c1csc2ccccc12 | 71 | 9 | -71 | 0.9 | 0.9 | 8
CCCn1nc(CC(=O)OCC)c2ccccc2c1=O | 0 | 23 | 2 | 0.8 | 0.8 | 17
Cc1noc(NS(=O)(=O)c2ccc(NC(=O)COc3ccc(Cl)cc3Cl)cc2)c1C | 1 | 71* | -3 | 1.1 | 0.3 | -10
Cc1ccc(Nc2nc(C(=O)NCc3ccco3)cs2)cc1 | 7 | 91* | -5 | 0.1 | 0.1 | 86*
Oc1ccc(Br)cc1-c1cc(-c2ccco2)[nH]n1 | 4 | 23 | -1 | 0.8 | 0.8 | 15
Cc1cc(NC(=O)c2ccc(C)s2)n(-c2ccccc2)n1 | -4 | 27 | 3 | 0.2 | 0.7 | 76*
Cn1c(SCc2ccccc2)nnc1-c1cccs1 | 6 | -8 | -6 | 0.6 | 1.1 | 41
CC(=O)Nc1ccc(NS(=O)(=O)c2cccc3ccccc23)cc1 | 5 | 29 | -5 | 0.1 | 0.7 | 89*
SMILES | sEH inh | CYP2C9 inh | sEH activator | CYP2C19 activ | CYP2C9 act | CYP2C19 inhib
COc1ccc(C2=Nn3c(nnc3C3CCCCC3)SC2)cc1OC | 11 | 72* | -10 | 0.4 | 0.3 | 64*
COCCNC(=O)NC1(C(F)(F)F)Oc2ccc(Cl)cc2O1 (configuration not stated) | -6 | 10 | 7 | 0.7 | 0.9 | 25
CCSc1nc(N2CCOCC2)c2c(c1C#N)CC(C)(C)N(C)C2 | -7 | 87* | 6 | 0.5 | 0.1 | 51*
CCC(=O)Nc1ccc2c(c1)C(=O)N(C)C2=O | 2 | 6 | -4 | 1.1 | 0.9 | -12
Cn1c(Cl)c(C(=O)Nc2ccccc2)c2ccccc21 | -13 | -16 | 16 | 0.8 | 1.2 | 22
CCN1C(=O)c2cccc3cccc1c23 | -8 | -306 | 7 | 0.6 | 4.1* | 40
O=C(CSc1ncn[nH]1)NC1CC2CCC1C2 (configuration not stated) | 9 | 1 | -7 | 0.5 | 1 | 53*
Cc1c(C(=O)OCCOc2ccccc2)[nH]c2c1C(=O)CCC2 | 10 | 91* | -8 | 0.1 | 0.1 | 91*
CCCOc1ccc(-c2nc(C#N)c(NCCCn3ccnc3)o2)cc1 | 4 | x | -3 | x | x | x
O=C(NC(=S)NNC(=O)c1cccs1)c1ccc(Br)o1 | 14 | 46 | -13 | 1 | 0.5 | -4
O=C(NC(=S)Nc1cc(C(F)(F)F)ccc1Cl)c1ccccc1 | -19 | -56 | 17 | 0.6 | 1.6 | 39
CCc1ccc2[nH]c(=O)c(C(c3nnnn3CC3CCCO3)N3CCN4CCCC4C3)cc2c1 (configuration not stated) | -13 | -2 | 16 | 1.1 | 1 | -14
CC(C)(NO)/C(=N\O)c1ccc(Cl)cc1 | 14 | 17 | -14 | 0.9 | 0.8 | 10
CC(C)CC(C(=O)O)N(Cc1ccccc1)Cc1ccccc1 (configuration not stated) | 9 | x | -7 | x | x | x
CC1CCN(S(=O)(=O)c2ccc(NC(=O)CN3CCN(C)CC3)cc2)CC1 | 2 | -7 | -2 | 1 | 1.1 | -2
Cc1cccc(NC(=S)NN(Cc2ccccc2)c2ccccc2)c1C | -14 | 29 | 14 | 0.8 | 0.7 | 16
O=C(CCCN1C(=O)c2ccccc2C1=O)Oc1ccc(F)cc1 | 8 | 6 | -13 | 0.3 | 0.9 | 65*
COC(=O)C1=C(N)Oc2cc(C)n(CCCn3ccnc3)c(=O)c2C1c1cccc(Cl)c1 (configuration not stated) | x | 92* | x | 0.2 | 0.1 | 83*
CC(=O)OCCNC(=O)Cn1cnc2c1c(=O)n(C)c(=O)n2C | x | -20 | x | 1.1 | 1.2 | -9
COc1ccc(S(=O)(=O)Nc2ccc(S(=O)(=O)N3CCOCC3)cc2)cc1 | x | 94* | x | 0.4 | 0.1 | 60*

Source: PubChem
